Activity calls are given as the source filed them.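 Rule for the calls: active = EC50 at or below 10 µM; inactive = EC50 above 10 µM.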 Where only a bound is given, the exact number is not on record here.

In general, EC50 refers to the concentration giving half of the maximal effect.

The nature of the experiment: fluorescence interference artefacts, compound only, dose response, artefact control for cardiac thin filament activator project, biochemical, no RTF in test wells (AID 504697).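 Note: emission near 535 nm under roughly 485 nm excitation as for IANBD.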 The conditions noted are these: compound-only fluorescence in RTF assay buffer with Ca2+ (no RTF in test wells), artifact counterscreen.
Turning to `CC(=O)N(C)c1ccc(C(O)(C(F)(F)F)C(F)(F)F)cc1`, the EC50 was > 71.5 µM (inactive).
Regarding `N#C/C(=C\c1ccc(N2CCOCC2)o1)c1nc2ccccc2[nH]1`, the concentration giving a half-maximal response (EC50) is 1.37 µM (active).
For the molecule `O=C(CO/N=C/c1ccccc1OC(F)F)NCc1cccs1`, the EC50 was > 71.5 µM (inactive).
`CCC(/C=C1\Oc2ccc(OC)cc2N1C)=C\c1sc2ccccc2[n+]1CCCS(=O)(=O)[O-]`: the concentration giving a half-maximal response (EC50) was 2.92 µM (active).
Regarding `COc1ccc(NC(=O)/C(C#N)=C\c2ccc(N3CCOCC3)o2)cc1`, the EC50 was 3.63 µM (active).
As to `O=C(Nc1ccc2c(c1)OCCO2)c1cccc(Cl)c1Cl`, the EC50 was > 71.4 µM (inactive).
For `COc1ccc(OC)c(/C=C2\N=C(c3ccccc3)OC2=O)c1`, the EC50 was 1.71 µM (active).
`Cc1nnc(SCC(=O)NC(C)(C)C)n1C1CCCCC1`: the EC50 was > 71.5 µM (inactive).
`CC(Oc1ccc(F)cc1)C(=O)Nc1sc2c(c1C(=O)NCc1cccnc1)CCCC2` (stereo unspecified): the EC50 was > 71.5 µM (inactive).
In the case of `O=C1c2cccc3c(N4CCCCC4)ccc(c23)C(=O)N1c1cccc(O)c1`, the concentration giving a half-maximal response (EC50) is 5.54 µM (active).
The value for `CNC(=S)N1N=C(c2ccc(Br)cc2)CC1c1ccc(N(C)C)cc1` (stereo unspecified) was 51.4 µM (inactive).
In the case of `COc1ccc(S(=O)(=O)N2CN(Cc3ccco3)c3nc4ccccc4nc32)cc1`, the EC50 is > 71.5 µM (inactive).
For the molecule `O=C(CNCc1cccs1)Nc1ccc(S(=O)(=O)N2CCCCC2)cc1`, the EC50 is > 71.5 µM (inactive).
`CC1CN(c2ccc(NS(=O)(=O)c3ccccc3)cc2C(=O)O)CC(C)O1` (stereo unspecified): the EC50 was > 71.5 µM (inactive).
On to `NC(=O)C1CCN(C(=O)c2ccc(-c3ccccc3)cc2)CC1`, for which the EC50 is > 71.6 µM (inactive).
The value for `CC(COC(=O)c1ccccc1)(COC(=O)c1ccccc1)/[N+]([O-])=C/c1ccccc1` was > 71.5 µM (inactive); that for `CN(Cc1ccccc1)C(=O)c1[nH]cnc1C(=O)NCc1ccccc1` was > 71.6 µM (inactive).
The value for `S=C(Nc1ccc(N2CCOCC2)cc1)Nc1ccc2nc(-c3ccco3)c(-c3ccco3)nc2c1` was 11.4 µM (inactive); that for `CCOc1cc(N2CCOCC2)c(OCC)cc1NC(=O)CCS(=O)(=O)c1ccc(Cl)cc1` was > 71.5 µM (inactive); that for `COc1ccccc1N1CCN(c2ccc([N+](=O)[O-])cc2Cl)CC1` was > 71.5 µM (inactive).
Consider `Cc1ccc(C(=O)Nc2ccc3c(c2)ncn3C)cc1`, for which the EC50 was > 71.4 µM (inactive).
`C=CCn1c(=O)[nH]c2nc3cc(N=CN(C)C)c(C)cc3nc2c1=O`: the concentration giving a half-maximal response (EC50) was 4.96 µM (active).
On to `CCN1C(=O)/C(=C/N2CCc3ccccc32)SC1=S`, for which the EC50 was 10.1 µM (inactive).
The value for `CNC(=O)N(O)C1N(C)C(=O)N(CC(=O)OC)C1(C)C` (stereo unspecified) was > 71.5 µM (inactive).
The value for `CC1=CC(=C(C#N)c2nc3ccccc3s2)C=C(C)N1c1ccc(F)cc1` was 22.2 µM (inactive); that for `O=C1c2ccccc2C(Nc2cccnc2)N1Cc1ccccc1Cl` (stereo unspecified) was > 71.5 µM (inactive); that for `O=C(Cn1cnc2c(cnn2-c2ccccc2)c1=O)Nc1ccc(S(=O)(=O)N2CCOCC2)cc1` was > 71.5 µM (inactive).
The value for `CCOC(=O)/C(=C/C=C1\Sc2cc(OCC)c(OCC)cc2N1CC)C(C)=O` was 0.48 µM (active).
As for `Cc1ccc(C)c(N2CCN(C(=O)CN3C(=S)NC(C)(C)CC3C)CC2)c1` (stereo unspecified), the EC50 was > 71.5 µM (inactive).
Consider `Cc1cc2nc(C3CCCN(C(=O)NCc4ccccc4)C3)[nH]c2cc1C` (stereo unspecified), for which the EC50 was > 71.6 µM (inactive).
As for `COC(=O)c1ccc(S(=O)(=O)N2CCC(O)CC2)n1C`, the EC50 is > 71.4 µM (inactive).
`Cn1nccc1NC(=O)Nc1cccc(Cl)c1Cl`: the EC50 is > 71.4 µM (inactive).
For `O=C(/C=C/c1cn(CC(O)CN2CCCCC2)c2ccccc12)c1cccs1` (stereo unspecified), the EC50 was 34.6 µM (inactive).
For `COc1ccc(C)cc1NC(=O)C12CCC(C)(C(=O)O1)C2(C)C` (stereo unspecified), the EC50 was > 71.5 µM (inactive).
The value for `Nc1ccc2nc3c(=O)[nH]c(=S)[nH]c3nc2c1` was 2.93 µM (active).
For `COc1ccc(CNC(=O)c2sc(=S)n(-c3ccccc3)c2N)cc1`, the EC50 was > 71.5 µM (inactive).
